# Test results reported in PubChem BioAssay.
# Several values for one entry are separate records, joined by “and”; a condition that tells them apart may be missing. Identical values can stand only once. Activity calls are given as the source filed them. Unless noted, no stated cut-off is given here; in the data, active means inhibition above about 80%; inactive means the rest.
# Assays:
# [1] = BT084 cell growth, single and combined drugs, ICGC_MB145, cisplatin and BGB IC40 combos (AID 1671461); details: BT084 medulloblastoma cells, drug combinations, stronger effect = higher value;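 further: cells exposed to drugs for 96 hours; 0% = vehicle DMSO and 100% = high DMSO full killing control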
# [2] = RCMB18 cell growth, single agent and combined, cisplatin and BGB IC40 combos (AID 1671462); details: RCMB18 medulloblastoma cells, stronger effect = higher value;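 further: cells exposed to compound for four days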
# [3] = CRL1545 cell growth, single agent and combined, cisplatin and BGB IC20 combos (AID 1671464); details: CRL1545 osteosarcoma cells, stronger effect = higher value;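 further: cells exposed to compound for 96 hours before readout; 0% = vehicle DMSO and 100% = high DMSO killing control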
# [4] = viability loss with induced miR-34 in A549 – imaging, A549 dox-inducible miR-34, nuclei and caspase counts, primary screen (AID 1347080;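 active means compounds whose cell count with miR-34 switched on is under 0.7 times the count with it off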); details: A549 miR-34 inducible, Hoechst nuclei count, 48 h
# [5] = MELAS cybrid and Rieske KO viability enhancers – cell-based, MELAS cybrids, Rieske KO mouse fibroblasts, CellTiter-Glo, primary screen (AID 1508586;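 active means mean z-score across replicates of 1.96 or higher in either the MELAS or the Rieske mutant cell line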;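 further: z relative to plate mean and SD of compound and empty wells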); details: low glucose
# [6] = growth inhibition, single agent or in combination, cell-based, chromothripsis tumors, cisplatin or BGB combos (AID 1671449); details: LFS_MB_P medulloblastoma cells;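 further: cells exposed for 96 hours; 0% = vehicle DMSO and 100% = killing by high DMSO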
# [7] = growth inhibition, single agent and combos, cell-based, chromothripsis tumors, cisplatin or BGB combos (AID 1671450); details: HDN33 neuroblastoma cells, stronger effect = higher value;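 further: cells exposed to compound for four days; 0% = vehicle DMSO and 100% = cell killing by high DMSO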
# [8] = growth inhibition, single agents and combos, ICB984, cell-based, cisplatin or BGB combos, synergistic combos for chromothripsis tumors (AID 1671451; call rule not given here;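 further: cells exposed for 96 hours before readout; 0% = vehicle DMSO and 100% = killing by high DMSO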); details: ICB984 medulloblastoma cells, drug combinations, stronger effect = higher value
# [9] = growth inhibition, single agents and combos, LFS_MB_1R, cell-based, cisplatin or BGB combos, synergistic combos for chromothripsis tumors (AID 1671452); details: LFS_MB_1R medulloblastoma cells, stronger effect = higher value;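 further: cells exposed for 96 hours before readout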
# [10] = growth inhibition, single agents and combos, HTB85, cell-based, BGB or cisplatin IC20 combos, synergistic combos for chromothripsis tumors (AID 1671453); details: HTB85 osteosarcoma cells, drug combinations, stronger effect = higher value;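 further: cells exposed for 96 hours before readout; 0% = vehicle DMSO and 100% = high DMSO killing control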
# [11] = growth inhibition, single agents and combos, CRL2098, cell-based, BGB or cisplatin IC20 combos, synergistic combos for chromothripsis tumors (AID 1671454); details: CRL2098 osteosarcoma cells, drug combinations, stronger effect = higher value;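 further: cells exposed for 96 h before readout; 0% = vehicle DMSO and 100% = killing by high DMSO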
# [12] = growth inhibition, single agents and combos, HD-MB03, cell-based, BGB or cisplatin IC20 combos, synergistic combos for chromothripsis tumors (AID 1671455; in the data active means inhibition above about 83%;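 further: 0% = vehicle DMSO and 100% = high DMSO as cytotoxic control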); details: HD-MB03 medulloblastoma cells, stronger effect = higher value
# [13] = growth inhibition, single agents and combos, UWB1.289, cell-based, BGB or cisplatin combos, synergistic combos for chromothripsis tumors (AID 1671456); details: UWB1.289 ovarian carcinoma cells, stronger effect = higher value;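 further: cells exposed to compound for four days; 0% = vehicle DMSO and 100% = killing by high DMSO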
# [14] = growth inhibition, single agents and combos, LFS_MB_2R, cell-based, cisplatin combos, synergistic combos for chromothripsis tumors (AID 1671457); details: LFS_MB_2R medulloblastoma cells, stronger effect = higher value;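 further: cells exposed to compound for four days before readout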
# [15] = growth inhibition, MDA-MB-436, cell-based, BGB or cisplatin combos, synergistic combos for chromothripsis tumors (AID 1671458; call rule not given here;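 further: cells exposed for 96 hours; 0% = vehicle DMSO and 100% = killing by high DMSO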); details: MDA-MB-436 breast carcinoma growth inhibition, drug combinations, stronger effect = higher value
# [16] = UWB1.289_BRCA1 ovarian cancer growth, cell-based, BGB or cisplatin combinations (AID 1671459); details: UWB1.289 BRCA1 ovarian carcinoma, drug combinations, stronger effect = higher value
# [17] = drug combination toxicity in non-malignant astrocytes – cell-based, BGB or cisplatin IC20 combos, cytotoxicity control for chromothriptic childhood tumor combination screen (AID 1671460); details: Human astrocytes, viability inhibition, drug combinations, at 0.5 µM, stronger effect = higher value;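 further: cells exposed to compounds for 96 hours before viability readout; 0% = vehicle and 100% = killing control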
# [18] = compounds altering viability of human ES cells (AID 493140; call rule not given here;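 further: cells exposed to compounds for four days before counting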); details: human embryonic stem cell survival screen; stronger effect = higher value
# [19] = P. berghei load reduction in hepatocytes – cell-based, HepG2, luciferase luminescence, HepG2 viability, primary screen (AID 624349; in the data active means parasite load remaining mostly below about 12%, no sharp cut-off; inactive means mostly above about 10%;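 further: 100% = mean of DMSO negative control wells on the same plate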); details: P. berghei liver stage in HepG2, luciferase luminescence, concentration not given here; parasite load remaining: stronger effect = lower value; viability: measured here: HepG2 viability without parasites
# [20] = cisplatin combination, at 0.5 µM
# [21] = measured here: BGB IC40 combination 0.05 uM, at 0.05 µM
# [22] = measured here: BGB IC40 combination, at 0.05 µM
# [23] = measured here: combination with cisplatin, at 0.5 µM
# [24] = measured here: with BGB IC20 combination, at 0.5 µM
# [25] = measured here: with cisplatin IC20 combination, at 0.5 µM
# [26] = stronger effect = lower value, cell number ratio, induced over uninduced
# [27] = measured here: relative caspase fold change +Dox/-Dox
# [28] = measured here: total cells with miR-34 induction, stronger effect = lower value
# [29] = measured here: total cells without miR-34 induction
# [30] = MELAS cybrid survival, CellTiter-Glo 48 h, stronger effect = higher value
# [31] = Rieske KO mouse fibroblast survival, CellTiter-Glo 72 h
# [32] = measured here: combination with BGB IC40, at 0.05 µM
# [33] = measured here: combination with cisplatin, at 5 µM
structure (smiles),measurement,setting,value
COc1ccc(CC(N)C(=O)NC2C(CO)OC(n3cnc4c(N(C)C)ncnc43)C2O)cc1 (configuration not stated),inhibition,[1]; [20],43% and 48.9%
same,inhibition,"[1]; cisplatin combination, at 5 µM",88.5% and 94%
same,inhibition,[1]; [21],-4.12% and 46.7%
same,inhibition,"[1]; single agent, at 5 µM",105% and 104%
same,inhibition,[2]; at 0.5 µM,33.4% (inactive) and 51.8% (inactive)
same,inhibition,"[2]; cisplatin combo, at 5 µM",76% and 95.5%
same,inhibition,[2]; [22],-32% and 8.46%
same,inhibition,[2]; [23],49.2% and 73.8%
same,inhibition,"[2]; single agent, at 5 µM",95.9% and 95.4%
same,inhibition,[3]; at 0.5 µM,86.2% (active) and 95.7% (active)
same,inhibition,[3]; [24],92.5% and 96.5%
same,inhibition,[3]; [25],82.6% and 95.3%
same,inhibition,"[3]; single agent, at 0.05 µM",-45.7% and -4%
same,inhibition,"[3]; single agent, at 5 µM",100% and 99.7%
Cc1cc(C)c(Nc2ccnc(Nc3ccc(C#N)cc3)n2)c(C)c1,fold change,[4]; [26],0.923 (inactive)
same,fold change,[4]; [27],0.624
same,cell count,[4]; [28],2390
same,cell count,[4]; [29],2590
same,z-score,[5]; [30],0.0317 (inactive)
same,z-score,[5]; [31],0.105
same,inhibition,"[6]; at 0.5 µM, stronger effect = higher value",-1.98% (inactive)
same,inhibition,"[6]; measured here: combination with BGB IC20, at 0.005 µM",-30.5%
same,inhibition,"[6]; measured here: combination with BGB IC40, at 0.005 µM",-59.6%
same,inhibition,[6]; [32],-34.5%
same,inhibition,"[6]; measured here: combination with cisplatin, at 0.5 µM, stronger effect = higher value",-3.17%
same,inhibition,"[6]; measured here: combination with cisplatin, at 5 µM, stronger effect = higher value",-40.8%
same,inhibition,"[7]; BGB combo, at 5 µM",15.1%
same,inhibition,[7]; at 0.5 µM,0.3% (inactive)
same,inhibition,"[7]; cisplatin combo, at 5 µM",3.99%
same,inhibition,[7]; [24],-2.53%
same,inhibition,[7]; [25],7.83%
same,inhibition,"[7]; single agent, at 5 µM",42.2%
same,inhibition,"[8]; BGB IC20 combo, at 0.005 µM",-14.3%
same,inhibition,"[8]; BGB IC40 combo, at 0.005 µM",-27.4%
same,inhibition,"[8]; BGB IC40 combo, at 0.05 µM",-8.56%
same,inhibition,[8]; at 0.5 µM,-22.9% (inactive)
same,inhibition,"[8]; cisplatin combo, at 0.05 µM",-14.1%
same,inhibition,"[8]; cisplatin combo, at 0.5 µM",-41.4%
same,inhibition,"[8]; cisplatin combo, at 5 µM",-46.6%
same,inhibition,"[8]; measured here: 5 uM single agent, at 5 µM",-22%
same,inhibition,[9]; at 0.5 µM,-25.5% (inactive)
same,inhibition,[9]; [32],-43.1%
same,inhibition,[9]; [23],-56.3%
same,inhibition,[9]; [33],-12.2%
same,inhibition,[10]; at 0.5 µM,-1.97% (inactive)
same,inhibition,"[10]; measured here: with BGB IC20, at 0.5 µM",4.79%
same,inhibition,"[10]; measured here: with BGB IC20, at 5 µM",40.8%
same,inhibition,"[10]; measured here: with cisplatin IC20, at 0.5 µM",-20.5%
same,inhibition,"[10]; measured here: with cisplatin IC20, at 5 µM",9.74%
same,inhibition,"[10]; single agent, at 5 µM",50.9%
same,inhibition,[11]; at 0.5 µM,-8.33% (inactive)
same,inhibition,"[11]; measured here: combination with BGB at IC20, at 0.5 µM",-39%
same,inhibition,"[11]; measured here: combination with cisplatin at IC20, at 0.5 µM",10.4%
same,inhibition,[12]; at 0.5 µM,-17.9% (inactive)
same,inhibition,"[12]; measured here: combo with BGB at IC20, at 0.5 µM",-21.5%
same,inhibition,"[12]; measured here: combo with cisplatin at IC20, at 0.5 µM",-28.7%
same,inhibition,[13]; at 0.5 µM,-2.26% (inactive)
same,inhibition,"[13]; measured here: inhibition with BGB combination, at 0.05 µM",-10.8%
same,inhibition,"[13]; measured here: inhibition with cisplatin combination, at 0.05 µM",-7.91%
same,inhibition,[14]; at 0.5 µM,-18.5% (inactive)
same,inhibition,[14]; [23],-29.8%
same,inhibition,[14]; [33],-25.8%
same,inhibition,[15]; at 0.5 µM,-14.9% (inactive)
same,inhibition,"[15]; measured here: BGB combination, at 0.5 µM",-9.41%
same,inhibition,"[15]; measured here: BGB combination, at 5 µM",25.9%
same,inhibition,"[15]; measured here: cisplatin combination, at 0.5 µM",-36.7%
same,inhibition,"[15]; measured here: cisplatin combination, at 5 µM",45.4%
same,inhibition,"[16]; BGB combination, concentration series, at 5 µM",69.3%
same,inhibition,[16]; at 0.5 µM,-2.68% (inactive)
same,inhibition,"[16]; cisplatin combination, concentration series, at 5 µM",45%
same,inhibition,[17],11.9% (inactive)
same,inhibition,[17]; measured here: combo with BGB IC20,11.7%
same,inhibition,[17]; measured here: combo with cisplatin IC20,9.36%
same,inhibition,[1]; at 0.5 µM,8.57% (inactive)
same,inhibition,[1]; [20],-23.4%
same,inhibition,"[1]; cisplatin combination, at 5 µM",-181%
same,inhibition,[1]; [21],-32.7%
same,inhibition,"[1]; single agent, at 5 µM",2.56%
same,inhibition,[2]; at 0.5 µM,-10.9% (inactive)
same,inhibition,"[2]; cisplatin combo, at 5 µM",-30.4%
same,inhibition,[2]; [22],-21.8%
same,inhibition,[2]; [23],-16.3%
same,inhibition,"[2]; single agent, at 5 µM",17.4%
same,inhibition,[3]; at 0.5 µM,11.1% (inactive)
same,inhibition,[3]; [24],-10.9%
same,inhibition,[3]; [25],20.9%
same,inhibition,"[3]; single agent, at 0.05 µM",-17.9%
same,inhibition,"[3]; single agent, at 5 µM",56.2%
CCCCC[C@H](O)/C=C/[C@@H]1[C@@H](C/C=C\CCCC(=O)O)[C@@H](O)C[C@H]1O (tested in a mixture with another compound),survival,[18],6.75 (inactive)
same,parasite load remaining,[19],74.8% (inactive) and 88.7% (inactive)
same,viability,[19],111% and 88.8%
same,fold change,[4]; [26],0.919 (inactive)
same,fold change,[4]; [27],1.17
same,cell count,[4]; [28],8520
same,cell count,[4]; [29],9270
same,z-score,[5]; [30],-0.0339 (inactive)
same,z-score,[5]; [31],-1.21
